# Experimental data from ChEMBL document CHEMBL1961873, “Compounds: GSK PKIS; Assays: Nanosyn kinase panel” (2012).
# Values joined by “and” are separate entries in the source; they are usually repeats but may differ in a detail not shown here. Equal values may be shown once.
# Molecular target: Vascular endothelial growth factor receptor 2 (Homo sapiens) (UniProt P35968);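 further: each value is the mean percent inhibition of KDR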
# Details: at 1 µM
# Chain of Vascular endothelial growth factor receptor 2 (Homo sapiens) (P35968 whole entry): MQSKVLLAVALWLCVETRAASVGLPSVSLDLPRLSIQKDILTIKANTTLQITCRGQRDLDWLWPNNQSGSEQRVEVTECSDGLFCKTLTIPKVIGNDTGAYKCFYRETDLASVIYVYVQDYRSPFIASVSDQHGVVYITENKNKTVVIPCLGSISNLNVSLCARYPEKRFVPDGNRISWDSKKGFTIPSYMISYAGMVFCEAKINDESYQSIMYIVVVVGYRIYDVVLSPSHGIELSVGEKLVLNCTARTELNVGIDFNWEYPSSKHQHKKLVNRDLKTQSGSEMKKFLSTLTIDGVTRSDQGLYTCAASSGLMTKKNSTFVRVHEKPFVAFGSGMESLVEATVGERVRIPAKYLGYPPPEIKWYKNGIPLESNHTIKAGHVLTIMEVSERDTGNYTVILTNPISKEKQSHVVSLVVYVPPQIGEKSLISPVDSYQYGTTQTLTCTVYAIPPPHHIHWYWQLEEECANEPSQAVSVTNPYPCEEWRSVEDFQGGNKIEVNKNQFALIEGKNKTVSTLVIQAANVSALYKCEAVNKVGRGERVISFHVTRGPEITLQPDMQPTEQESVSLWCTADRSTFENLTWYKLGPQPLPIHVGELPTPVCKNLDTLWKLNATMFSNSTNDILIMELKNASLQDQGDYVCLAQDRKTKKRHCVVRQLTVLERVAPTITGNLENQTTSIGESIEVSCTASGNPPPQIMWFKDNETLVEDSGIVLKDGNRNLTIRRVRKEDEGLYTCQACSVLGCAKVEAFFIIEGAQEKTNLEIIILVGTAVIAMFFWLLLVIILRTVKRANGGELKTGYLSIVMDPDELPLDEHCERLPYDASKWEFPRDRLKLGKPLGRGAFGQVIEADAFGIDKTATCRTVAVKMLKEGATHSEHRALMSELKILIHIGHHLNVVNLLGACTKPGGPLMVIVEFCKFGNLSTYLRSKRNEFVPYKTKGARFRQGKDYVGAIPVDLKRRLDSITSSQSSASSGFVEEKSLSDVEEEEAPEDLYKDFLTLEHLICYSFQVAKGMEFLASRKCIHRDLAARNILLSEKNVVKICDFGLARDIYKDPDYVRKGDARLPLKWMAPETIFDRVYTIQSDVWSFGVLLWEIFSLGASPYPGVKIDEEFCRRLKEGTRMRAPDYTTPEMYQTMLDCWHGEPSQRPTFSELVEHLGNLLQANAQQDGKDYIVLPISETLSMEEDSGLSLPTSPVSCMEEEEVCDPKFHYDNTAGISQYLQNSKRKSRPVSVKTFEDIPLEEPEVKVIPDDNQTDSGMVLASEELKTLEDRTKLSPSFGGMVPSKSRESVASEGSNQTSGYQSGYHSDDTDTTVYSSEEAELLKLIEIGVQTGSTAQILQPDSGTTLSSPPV
row,Structure (SMILES),inhibition
1,COc1cccc(-n2ncc3c(N/N=C/c4ccc(C(=O)NCCN(C)C)cc4)ncnc32)c1,68.7%
2,CN1CCC(C(=O)Nc2n[nH]c3nc(-c4ccc(O)cc4)c(Br)cc23)CC1,24.5% and 23.2%
3,O=C(O[C@H]1CN[C@H](C#Cc2cc3ncnc(Nc4ccc5c(cnn5Cc5ccccc5)c4)c3s2)C1)N1CCOCC1,8.91%

# Molecular target: Mast/stem cell growth factor receptor Kit (Homo sapiens) (UniProt P10721);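 further: values are mean inhibition of KIT, from the GSK PKIS dataset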
# Details: at 0.1 µM
# Chain of Mast/stem cell growth factor receptor Kit (Homo sapiens) (P10721 whole entry): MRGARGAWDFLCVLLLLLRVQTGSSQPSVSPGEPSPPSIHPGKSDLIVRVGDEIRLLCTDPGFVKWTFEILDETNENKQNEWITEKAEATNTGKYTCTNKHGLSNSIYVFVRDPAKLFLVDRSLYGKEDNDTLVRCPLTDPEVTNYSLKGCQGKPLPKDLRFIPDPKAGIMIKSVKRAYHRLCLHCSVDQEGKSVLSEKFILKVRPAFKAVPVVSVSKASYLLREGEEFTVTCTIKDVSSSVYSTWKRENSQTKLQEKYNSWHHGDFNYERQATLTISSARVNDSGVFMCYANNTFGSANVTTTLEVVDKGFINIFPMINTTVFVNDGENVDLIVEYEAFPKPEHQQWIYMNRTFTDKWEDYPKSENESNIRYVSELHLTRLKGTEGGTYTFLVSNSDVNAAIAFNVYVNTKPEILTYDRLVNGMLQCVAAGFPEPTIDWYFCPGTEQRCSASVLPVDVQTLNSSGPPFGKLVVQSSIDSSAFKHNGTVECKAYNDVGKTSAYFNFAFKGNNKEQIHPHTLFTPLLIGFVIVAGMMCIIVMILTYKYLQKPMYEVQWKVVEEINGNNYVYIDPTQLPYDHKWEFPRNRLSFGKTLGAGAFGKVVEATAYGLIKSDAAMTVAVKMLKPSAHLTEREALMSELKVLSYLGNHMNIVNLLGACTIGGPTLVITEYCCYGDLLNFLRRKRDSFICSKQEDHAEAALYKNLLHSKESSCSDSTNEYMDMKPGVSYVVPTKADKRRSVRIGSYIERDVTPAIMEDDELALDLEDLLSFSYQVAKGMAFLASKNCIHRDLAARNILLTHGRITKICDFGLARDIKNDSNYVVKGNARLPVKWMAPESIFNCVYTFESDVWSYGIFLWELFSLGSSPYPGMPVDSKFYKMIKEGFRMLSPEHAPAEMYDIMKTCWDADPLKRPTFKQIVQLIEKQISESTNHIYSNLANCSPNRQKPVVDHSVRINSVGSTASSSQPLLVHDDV
row,Structure (SMILES),inhibition
1,CN1CCN(Cc2ccc(-c3cc4ncnc(Nc5ccc(OCc6cccc(F)c6)c(Cl)c5)c4s3)o2)CC1,3.38% and 6.79%
2,Cc1nnc(-c2cccc(-c3ccc(C(=O)NCC4CC4)cc3)c2)o1,7.19%
3,CCn1c(-c2nonc2N)nc2cncc(C(=O)NCCNC)c21,6.23%
4,COc1c(C(N)=O)cc(-c2ccc(Cl)cc2)cc1-c1ccc(S(N)(=O)=O)cc1,6.94%
5,COc1cc(N2CCN(C(C)C)CC2)ccc1Nc1nc(Nc2cccc3ncccc23)c2cc[nH]c2n1,-0.77%
6,CS(=O)(=O)CCNCc1ccc(-c2ccc3ncnc(Nc4ccc(OCc5ccccc5)cc4)c3c2)o1,2.46%
7,Cc1c2ccc(N(C)c3ccnc(Nc4cccc(S(N)(=O)=O)c4)n3)cc2nn1C,92.6%
8,N#Cc1cccc(Nc2ncc(-c3ccccc3)o2)c1,19.9%
9,FC(F)(F)CNc1nccc(-c2cnn3ncccc23)n1,2.28%
10,c1cnn2ncc(-c3ccnc(NCCCN4CCOCC4)n3)c2c1,5.59%
11,Cc1cc(O)cc(C)c1/C=C/c1cncc(C(N)=O)c1,16.3%
12,NC(=O)c1ccc2c(-c3ccnc(NCCCO)n3)c(-c3ccc(F)cc3)nn2c1,6.24%
13,Fc1cccc(COc2ccc(Nc3ncncc3C#Cc3ccccc3)cc2Cl)c1,3.62%
